This is part of a sample that, as a whole, favours compounds with a hit. Of some 83,000 tested, about 20% had one in any assay.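 Percent growth is the endpoint: 0 to 100 indicates growth inhibition (40 means 60% inhibition), 0 means no net growth, and negative values indicate cell death.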 Calls of active or inactive are those of the source. The calls were made as follows: active = growth percent below 10; inactive = the rest.
Each molecule was assayed on MDA-MB-468 breast (assay: NCI-60 one-dose screen, 48 h (100 = growth as untreated, 0 = no growth, -100 = all killed)). Settings: 10 µM unless noted.

Row | Compound | growth
1 | N#C/C(=C\c1ccc2c(c1)OCO2)c1ccccc1 | 24.8% (inactive)
2 | COC1=CC(c2ccc[nH]2)=N/C1=C\c1[nH]c(C)c(C)c1CCC(=O)OCc1ccccc1 | 15.6% (inactive)
3 | COC1=CC(=O)OC(c2ccc(OC)cc2)C1 (centres undefined) | 112% (inactive)
4 | C=C1c2c(C)nn(-c3ccc(OC)cc3)c2N(C)C23C[C@@H]1C1(C)c4c(C)nn(-c5ccc(OC)cc5)c4N(C)C(C)(C[C@H]12)C3 (some centres undefined) | 31.9% (inactive)
5 | COc1cc(-c2nc3sccn3c2-c2ccnc(NCCCNS(=O)(=O)c3ccc(F)cc3)n2)ccc1F | 61.3% (inactive)
6 | ClCC#CCSc1ncnc2c1ncn2CC#CCCl | -57.2% (active)
7 | O=C(N/N=C\c1cc(Cl)ccc1O)N/N=C/c1cc(Cl)ccc1O | 61.5% (inactive)
8 | NS(=O)(=O)c1ccc(N=Nc2c(O)n(Cc3ccccc3)c3ccc(Cl)cc23)cc1 | 83.3% (inactive)
9 | CCNCCCn1c2c(c3ccc(Cl)cc3c1=O)C(=O)c1cc(OC)cnc1-2 | 5.92% (active)
10 | COc1cccc(N=CNc2cccc(OC)c2)c1 | 107% (inactive)
11 | O=[N+]([O-])c1ccc(N/N=C(/C(=N/Nc2ccc([N+](=O)[O-])cc2)c2ccccc2)c2ccccc2)cc1 | 80.6% (inactive)
12 | CNC(=O)c1cccc2cc(Oc3ccnc4cc(OCC5(N)CC5)c(OC)cc34)ccc12 | 74.6% (inactive)
13 | Cc1ccc(-c2cnc3sc(C(=O)NCCc4ccccc4)c(C)n23)cc1 | 93.1% (inactive)
14 | CN[C@@H]1C(OC2[C@H](O[C@H]3[C@H](O)[C@@H](O)[C@H](N=C(N)N)[C@@H](O)[C@@H]3N=C(N)N)OC(C)[C@]2(O)CO)OC(CO)C(O)C1O (some centres undefined) | 108% (inactive)
